According to PubChem BioAssay (NCATS):
Values joined by “and” are separate entries in the source; they are usually repeats but may differ in a detail not shown here. Equal values may be shown once. A number with no mark means an inactive call. Records with an inconclusive call do not appear. Where a call stands in place of a potency, no number is given. Active and inactive are the calls of the source. Unless noted, the call rests on the fitted dose curve; in most records, active means well fitted curve in the direction sought with a large enough effect; inconclusive means small, poorly fitted or top-dose-only effect, or another doubt; inactive means no such curve, though single readings can be large; an effect the other way counts as inactive or inconclusive.

Legend:
[1] = test system: Hek293T; experiment: Primary qHTS to identify gynecologic anti-cancer compounds using libraries of approved drugs and bioactive compounds (AID 1345084); conditions: Gynecologic cancer cell panel viability, ATPlite luminescence, 48 h, control line for the selectivity index; series mostly up to 57.5 µM; further: nearly all actives have a fitted effect of over 55% in size
How it was run: (§1)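 Measured: luminescence after ATPlite addition (15 min, RT). Exposure: 48 h, 37 C, 5% CO2.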

[2] = test system: JEG-3; experiment: as above; conditions: Gynecologic cancer cell panel viability, ATPlite luminescence, 48 h; series mostly up to 57.5 µM
How it was run: as §1

[3] = test system: OV90; experiment: as above; conditions: Gynecologic cancer cell panel viability, ATPlite luminescence, 48 h; series mostly up to 57.5 µM
How it was run: as §1

[4] = test system: PA-1; experiment: as above; conditions: Gynecologic cancer cell panel viability, ATPlite luminescence, 48 h; series mostly up to 57.5 µM
How it was run: as §1

[5] = test system: SKOV3; experiment: as above; conditions: Gynecologic cancer cell panel viability, ATPlite luminescence, 48 h; series mostly up to 57.5 µM
How it was run: as §1

[6] = test system: Tov-21-G; experiment: as above; conditions: Gynecologic cancer cell panel viability, ATPlite luminescence, 48 h; series mostly up to 57.5 µM
How it was run: as §1

[7] = test system: Tov112D; experiment: as above; conditions: Gynecologic cancer cell panel viability, ATPlite luminescence, 48 h; series mostly up to 57.5 µM
How it was run: as §1

[8] = Drug repurposing screens with cells derived from glioblastoma tumor samples (AID 1345199); conditions: GBM patient neurospheres viability, ATP luminescence, 48 h; further: nearly all actives have a fitted effect of over 40% in size; further: potency means the concentration at half of the fitted maximal effect
How it was run: (§2)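 Primary testing used CD133+ neurospheres from four GBM patients, seven concentrations, 48 h exposure and ATP-based viability; confirmation added three slower-growing patient lines.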

[9] = molecular target: Nuclear receptor subfamily 1 group I member 2 (Rattus norvegicus) (UniProt Q9R1A7); experiment: qHTS assay for small molecule activators of the rat pregnane X receptor (rPXR) signaling pathway (AID 651751; call rule not given here); conditions: rPXR reporter cells, luciferase (One-Glo), 24 h
Sequence of Nuclear receptor subfamily 1 group I member 2 (Rattus norvegicus) (Q9R1A7 whole entry, looked up): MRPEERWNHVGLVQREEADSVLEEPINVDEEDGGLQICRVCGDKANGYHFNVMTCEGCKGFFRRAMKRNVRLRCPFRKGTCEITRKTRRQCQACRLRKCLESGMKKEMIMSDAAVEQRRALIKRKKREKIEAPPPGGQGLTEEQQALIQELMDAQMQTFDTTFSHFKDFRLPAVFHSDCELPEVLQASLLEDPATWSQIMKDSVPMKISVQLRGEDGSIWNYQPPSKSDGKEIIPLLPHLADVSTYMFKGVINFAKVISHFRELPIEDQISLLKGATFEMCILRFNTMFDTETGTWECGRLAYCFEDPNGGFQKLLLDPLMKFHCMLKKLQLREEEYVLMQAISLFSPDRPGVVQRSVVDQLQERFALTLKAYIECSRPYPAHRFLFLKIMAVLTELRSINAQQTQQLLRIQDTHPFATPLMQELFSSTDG

[10] = qHTS assay for small molecule activators of the human pregnane X receptor (PXR) signaling pathway (AID 720659; call rule not given here); conditions: DPX-2 HepG2 CYP3A4-luciferase, 24 h; series mostly up to 92.3 µM
[11] = test system: astro; experiment: Drug repurposing screens with cells derived from glioblastoma tumor samples (AID 1345199); conditions: viability, ATP luminescence, 48 h; series mostly up to 45.9 µM; further: nearly all actives have a fitted effect of over 40% in size; further: potency means the concentration at half of the fitted maximal effect
How it was run: as §2

[12] = at 45.9 µM (top of the series), tumour line B
[13] = at 45.9 µM (top of the series), tumour line D
[14] = at 46 µM (top of the series), tumour line A
[15] = at 46.1 µM (top of the series), tumour line C
[16] = at 20 µM (top of the series), tumour line C
[17] = at 21.2 µM (top of the series), tumour line B
[18] = at 21.2 µM (top of the series), tumour line D

Structure (SMILES) | Potency [1] | Potency [2] | Potency [3] | Potency [4] | Potency [5] | Potency [6] | Potency [7] | activity, negative = cell killing [8, 12] [%] | activity, negative = cell killing [8, 13] [%] | activity, negative = cell killing [8, 14] [%] | activity, negative = cell killing [8, 15] [%] | max response [9] | outcome [10] | Potency [11] | Potency ([8]; tumour line A) | activity, negative = cell killing [8, 16] [%] | activity, negative = cell killing [8, 17] [%] | activity, negative = cell killing [8, 18] [%] | Potency ([8]; tumour line D)
CCCCCCCCCCCCCC(=O)OC(C)C | inactive | inactive | inactive | inactive | inactive | inactive | inactive | 8.22 | -15.3 | -17.4 | 3.73 | 2.24% | inactive | – | – | – | – | – | –
FC1(F)C(F)(F)C(F)(F)C2(F)C(F)(F)C(F)(F)C(F)(F)C(F)(F)C2(F)C1(F)F (centres undefined) | inactive | inactive | inactive | inactive | inactive | inactive | inactive | -14.2 | -0.34 | – | -17 | – | – | inactive | – | – | – | – | –
CCCN(CCC)S(=O)(=O)c1ccc(C(=O)O)cc1 | inactive | inactive | inactive | inactive | inactive | inactive | inactive | -5.41 | 6.49 | -4.85 | -7.91 | 7.36% and 2.17% | inactive | inactive | – | – | – | – | –
NC(=O)C1(N2CCCCC2)CCN(CCCC(=O)c2ccc(F)cc2)CC1 | inactive | inactive | inactive | inactive | inactive | inactive | inactive | -7.35 | -28 | – | – | – | – | inactive | 10 µM (active) | – | – | – | –
NS(=O)(=O)Cc1noc2ccccc12 | inactive | inactive | inactive | inactive | inactive | inactive | inactive | -12.5 | -13.1 | – | 1.44 | – | – | inactive | – | – | – | – | –
CCCCC(CC)COC(=O)/C=C/c1ccc(OC)cc1 (centres undefined) | inactive | inactive | inactive | inactive | inactive | inactive | inactive | -11.8 | -6.07 | -26.1 | 6.67 | – | – | inactive | – | – | – | – | –
C[N+]1(C)CCC(=C(c2ccccc2)c2ccccc2)CC1 | inactive | inactive | inactive | inactive | inactive | inactive | inactive | – | – | – | – | – | – | inactive | – | 3.13 | -8.97 | 4.56 | –
OC[C@H]1O[C@@H](Oc2ccc(O)cc2)[C@H](O)[C@@H](O)[C@@H]1O | inactive | inactive | inactive | inactive | inactive | inactive | inactive | 0.949 | 7.3 | – | -9.99 | – | – | inactive | – | – | – | – | –
O=C1C(=O)c2ccccc2C(O)=C1C1CCC(c2ccc(Cl)cc2)CC1 (centres undefined) | inactive | inactive | inactive | inactive | inactive | inactive | inactive | – | – | – | – | – | – | 12.6 µM (active) | 14.1 µM (active) | -16.4 | – | – | 8.91 µM (active)
CCN1CCCC(OC(=O)C(c2ccccc2)c2ccccc2)C1 (centres undefined) | inactive | inactive | inactive | inactive | inactive | inactive | inactive | – | – | – | – | – | – | inactive | 8.91 µM (active) | -5.6 | -12.3 | -10.7 | –
CC(=O)O[C@H]1C[C@@H]2CC[C@@H]3[C@H](CC[C@@]4(C)[C@H]3C[C@H]([N+]3(C)CCCCC3)[C@@H]4OC(C)=O)[C@@]2(C)C[C@@H]1N1CCCCC1 | inactive | inactive | inactive | inactive | inactive | inactive | inactive | -12.1 | -1.11 | – | -3.89 | – | – | inactive | – | – | – | – | –
NC(=O)c1ccccc1O | inactive | inactive | inactive | inactive | inactive | inactive | inactive | -6.32 | 0.802 | -27.6 | 4.05 | -4.39% | inactive | inactive | – | – | – | – | –
O=C(O)C1(C(=O)O)CCC1.[NH2-].[NH2-].[Pt+2] | inactive | inactive | inactive | inactive | inactive | inactive | inactive | -20.6 | -8.04 | – | -13.1 | – | – | inactive | – | – | – | – | –
Nc1nc(-c2ccccc2)c(Br)c(=O)[nH]1 | inactive | inactive | inactive | inactive | inactive | inactive | inactive | -8.97 | -11.4 | -28.3 | – | – | – | inactive | – | – | – | – | –
